A selection: hits, their analogues and other compounds. The true share with any hit is near 5.4%.
SMARCA2 activ: SMARCA2 (BRM) function activators, primary screen, cell-based, luminescence, high throughput. MG213 cells, MMTV-luciferase reporter, dexamethasone, overnight. activation, % at 9.1 µM. hit rate 1% among 370,000; in the data active = activation above about 7.8%;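 note: 0% = vehicle wells and 100% = reference activator wells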
ALR H2O2 inh: inhibitors of human ALR sulfhydryl oxidase, primary screen, biochemical, H2O2 detection, HRP-luminol luminescence, single point; AID 485317, 2010; purified ALR, DTT oxidation; hit rate 3.8% among 290,000; inhibition, % (test concentration not listed);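 active = mean replicate inhibition above about 79%, with every replicate also reaching it, limit read from the data; inconclusive = only one of the two criteria met; inactive = mean below limit and not every replicate reaching it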
Target sequence (P55789 whole entry, looked up): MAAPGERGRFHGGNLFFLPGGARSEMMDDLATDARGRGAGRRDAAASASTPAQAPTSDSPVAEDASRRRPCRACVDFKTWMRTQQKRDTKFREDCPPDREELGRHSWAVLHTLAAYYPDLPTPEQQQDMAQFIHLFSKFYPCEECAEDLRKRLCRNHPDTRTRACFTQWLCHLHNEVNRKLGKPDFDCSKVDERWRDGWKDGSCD
beta cell repl: inducers of MIN6 beta-cell proliferation, primary screen, ATP luminescence, uHTS; MIN6 cells proliferation, ATPlite luminescence, 48 h; cells starved in 0.2% serum; 100% = growth in 10% serum; proliferation, % at 10 µM; hit rate 0.29% among 330,000; AID 2380, 2010;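 active = compounds whose signal lies at least 3.5 SD above the mean of all wells on their plate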;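 note: 0% = DMSO-treated cells in low-serum medium and 100% = 10% serum control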
GASC-1 inh: inhibitors of GASC-1 histone demethylase, primary screen, biochemical, fluorescence, DELFIA europium; hit rate 0.069% among 330,000; GST-JMJD2C(1-420) H3K9me3 demethylation; AID 2099, 2009; inhibition, % at 2.35 µM;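 active = more than half of a compound's replicate wells show inhibition beyond 50%, single wells judged on their own value; inconclusive = some, but no more than half, of replicates pass 50% inhibition; inactive = no replicate passes 50% inhibition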;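 note: signal counts dimethyl H3K9 product captured on neutravidin plate; 0% = median of DMSO wells and 100% = 0.3 times that DMSO median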
Target sequence (Q9H3R0 1-420 limits assumed): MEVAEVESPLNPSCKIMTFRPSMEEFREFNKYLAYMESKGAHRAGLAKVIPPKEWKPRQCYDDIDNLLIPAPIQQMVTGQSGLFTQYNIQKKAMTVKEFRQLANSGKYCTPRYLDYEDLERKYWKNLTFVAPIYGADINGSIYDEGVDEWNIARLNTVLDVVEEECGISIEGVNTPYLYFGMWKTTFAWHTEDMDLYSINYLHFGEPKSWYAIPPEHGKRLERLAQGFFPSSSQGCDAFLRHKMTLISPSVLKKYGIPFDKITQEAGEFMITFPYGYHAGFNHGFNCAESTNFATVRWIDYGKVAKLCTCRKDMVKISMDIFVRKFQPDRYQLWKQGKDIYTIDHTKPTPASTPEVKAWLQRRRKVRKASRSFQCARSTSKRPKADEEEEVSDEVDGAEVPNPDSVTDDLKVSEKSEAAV
Granule exo inh: LAMP-1 surface exposure blockers, TALL-104 cells – cell-based, flow cytometry, MLPCN library, primary screen | TALL-104 LAMP-1 surface exposure; cells stimulated with thapsigargin and PMA | inhibition, % at 10 µM | hit rate 0.66% among 360,000 | AID 651702, 2012;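 active = inhibition above about 55%, limit read from the data; inconclusive = no clear call, values can overlap the other calls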
PfM18AAP inh: PfM18AAP inhibitors, malaria aminopeptidase, primary screen, biochemical, QFRET, recombinant enzyme; M18 aspartyl aminopeptidase (Plasmodium falciparum 3D7); H-Glu-NHMec fluorogenic cleavage; inhibition, % at 7.35 µM; hit rate 1.2% among 290,000; AID 1822, 2009;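 active = inhibition above the campaign mean inhibition over all tested compounds plus 3 SD, cut at about 28% in these data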;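 note: 0% = plate median of test compound wells and 100% = 2 mM ZnCl2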
* marks the source's active call; other numbers are inactive results; u = inconclusive; x = no result given.

SMILES	SMARCA2 activ	ALR H2O2 inh	beta cell repl	GASC-1 inh	Granule exo inh	PfM18AAP inh
CCN(CC)CCN1C(=O)/C(=C\c2ccc(Cl)c([N+](=O)[O-])c2)SC1=Nc1ccc(OC)cc1	-11	-5	-4	8	93*	6
N#CC1=C2SCN(c3ccccc3)CN2C(=O)CC1c1c(Cl)cccc1Cl (configuration not stated)	0	-4	-1	-26	12	36*
Nc1ccccc1-c1nnc(SCc2ccccc2Cl)[nH]c1=O	3	31	0	0	3	14
COCCN1Cc2cc(C(=O)OC)c3c(c2C1=O)c1cc(OC)ccc1n3S(=O)(=O)c1ccc(F)cc1	-1	x	x	x	x	x
Cc1ccc(NC2=C(Cl)C(=O)c3ccccc3C2=O)cc1	0	3	x	13	74*	-1
O=S1(=O)N[C@H](Cc2ccccc2)COc2cccc(F)c21	-4	x	x	x	x	x
C[C@@H]1COc2cc(Br)ccc2S(=O)(=O)N1Cc1cn(Cc2ccccc2)nn1	-1	x	x	x	x	x
CC1CC(Nc2ccccc2)c2ccccc2N1C(=O)c1ccncc1 (configuration not stated)	-4	-16	2	x	0	4
Cn1cccc1/C=C1\SC(=Nc2ccc(O)cc2)NC1=O	3	99*	-5	6	7	6
CC(=O)c1cccc(NC(=O)Nc2cccs2)c1	0	96*	0	10	1	14
CCCCc1c(C)nc2ccc(C(=O)OCC)cc2c1Cl	-1	97*	1	-1	-2	-3
COC(=O)c1ccccc1N/C=C/C(=O)c1ccc(Br)cc1	6	-21	-3	0	3	1
COc1ccc(CSc2nnc(SCC(=O)Nc3ccc(S(N)(=O)=O)cc3)s2)cc1	-5	x	x	x	x	x
COc1ccc(CNCCc2ccc(Cl)cc2)cc1OCc1ccccc1	x	-56	-6	-6	31	0
CSc1ncccc1C(=O)NCC(=O)Nc1ccc(F)c(F)c1	2	-5	-2	59	-1	2
COc1ccc(-n2c(-c3ccco3)n[nH]c2=S)cc1	0	95*	-2	1	0	10
Cc1nc([N+](=O)[O-])c(Sc2nc3ccccc3[nH]2)n1Cc1ccccc1	3	42	-2	7	-4	6
CC(NC(=O)CCNC(=O)N1CCn2c1nc1ccccc12)c1ccccc1 (configuration not stated)	0	97*	3	6	-2	-2
COC(=O)c1cn(NC(=O)c2cc([N+](=O)[O-])ccc2F)c(=O)c2ccccc12	-6	96*	-5	1	-5	-5
CCC(C)c1ccc(O)c(NC(=O)c2cccnc2)c1 (configuration not stated)	-3	95*	-1	19	0	3
COC(=O)[C@]12C[C@H](CC(=O)NCCCCc3ccccc3)C(=O)N(Cc3cccc4ccccc34)C1=C[C@H](C(C)C)O[C@@H]2C1CC1	-3	x	x	x	x	x
CCOC(=O)c1c(/N=C/c2cc([N+](=O)[O-])ccc2O)sc(C)c1C	-4	98*	0	3	-5	26
O=C(CNS(=O)(=O)c1cccc2ccccc12)N1CCN(c2ncccn2)CC1	-5	x	x	x	x	x
S=C(Nc1ccccc1Cl)N1CCC(c2ccccc2)C1 (configuration not stated)	-2	1	1	-3	-4	-1
Cc1ccc(-n2c(-c3ccc(Cl)cc3)n[nH]c2=S)c(C)c1	5	87*	-3	25	4	-6
SMILES	SMARCA2 activ	ALR H2O2 inh	beta cell repl	GASC-1 inh	Granule exo inh	PfM18AAP inh
Cn1c(N2CCOCC2)nc(-c2ccccc2)c1-c1ccccc1	-2	99*	-2	-17	8	7
NC(=O)c1ncn([C@@H]2O[C@H](C(=O)N3CCCN(Cc4ccccc4F)CC3)[C@@H](O)[C@H]2O)n1	0	x	x	x	x	x
Cc1nc(-c2cccc(S(=O)(=O)N3CCCCC3)c2)cs1	-2	23	3	0	0	1
CCOc1ccccc1N1CCN(C/C=C/c2ccc(N(C)C)cc2)CC1	-3	99*	-3	-8	2	-8
C/C(=N\NC(=S)Nc1ccc(F)cc1)C1CC1	0	98*	-2	11	3	18
COc1ccc(Cl)cc1NC(=O)CN(C)C1CCCCC1	-3	3	-1	10	0	-3
Cc1ccc(NC2CCCN(C(=O)c3ccc4nccnc4c3)C2)cc1C (configuration not stated)	-3	98*	-1	-1	-5	6
Cc1ccc(NC(=S)N=Nc2c(O)[nH]c3ccccc23)cc1	7	-3	-6	-6	5	7
Nc1ccn([C@@H]2O[C@H](C(=O)N[C@H](Cc3ccccc3)C(=O)NCC(=O)N3CCOCC3)[C@@H](O)[C@H]2O)c(=O)n1	-1	x	x	x	x	x
CC(=O)Nc1ccc(-c2ccnc3c2CC(C(=O)Nc2cccc(N(C)C)c2)O3)cc1 (configuration not stated)	-3	x	x	x	-5	x
O=C(NC1CCC1)C1CCC(=O)N(Cc2cccc(F)c2)C1 (configuration not stated)	-2	-14	1	-6	8	-9
Cc1ccc(NC(=O)CSCCc2ccccn2)nc1	-2	97*	-1	4	-3	6
Cc1ccc(C(=O)CSc2cc(C)[nH]c(=O)n2)cc1	5	99*	-2	0	-3	10
Cc1ccc2c(c1)N(C)/C(=C/c1cccc[n+]1CCO)S2	-5	45	-4	-5	16	2
Cc1ccccc1Cn1cc(COC(=O)Nc2ccc(F)cc2)nn1	-1	x	x	x	x	x
O=C(O)CCCN1C(=O)/C(=C/c2ccc(-c3nc4ccccc4s3)o2)SC1=S	2	52	-2	-1	66*	-8
CC(C)c1[nH]nc2c1C(c1ccccc1)NC2=O (configuration not stated)	-1	x	x	x	x	x
O=C(CSc1nc2ccccc2[nH]1)N=Nc1c(O)[nH]c2ccccc12	5	96*	-3	7	-4	11
CCc1ccc(NC(=O)C(C)Sc2nc(-c3ccco3)c(C#N)c(=O)[nH]2)cc1 (configuration not stated)	-3	98*	-3	-3	-12	10
CCCCNC(=O)CS(=O)Cc1nc(-c2cccs2)oc1C (configuration not stated)	3	98*	-3	0	2	-9
COc1ccc(-c2nc(CS(=O)CC(=O)NC3CCCCC3)c(C)o2)cc1OC (configuration not stated)	x	99*	-2	3	16	-15
